Measured values from PubChem BioAssay (NCATS).
Results filed as inconclusive are left out. Activity calls are given as the source filed them. Calls come from the whole dose curve; as a rule, active = well fitted inhibition curve with a large enough effect; inconclusive = small, poorly fitted or top-dose-only effect; inactive = flat fitted curve, though single readings scatter.

Assays:
Test in all cases: qHTS profiling for inhibitors of Plasmodium falciparum proliferation (AID 504749);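 note: 0% = DMSO vehicle and full inhibition = artemisinin control; nearly all actives have a fitted effect of over 60% in size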
Conditions in all cases: P. falciparum in erythrocytes, SYBR Green DNA, 72 h; series mostly up to 28.7 µM
[1] = system: AS120
Outline: (§1)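 Parasite proliferation within erythrocytes, 72 h exposure. Endpoint: SYBR Green I fluorescence after overnight lysis at room temperature. Controls: 0.29 uM artemisinin, DMSO.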

[2] = system: ATS189
Outline: as §1

[3] = system: ATS95
Outline: as §1

[4] = system: C2A
Outline: as §1

[5] = system: CP185
Outline: as §1

[6] = system: CP191
Outline: as §1

[7] = system: CP192
Outline: as §1

[8] = system: CP194
Outline: as §1

[9] = system: CP201
Outline: as §1

[10] = system: CP203
Outline: as §1

[11] = system: CP211
Outline: as §1

[12] = system: CP215
Outline: as §1

[13] = system: CP217
Outline: as §1

[14] = system: CP237
Outline: as §1

[15] = system: CP238
Outline: as §1

[16] = system: CP247
Outline: as §1

[17] = system: CP250
Outline: as §1

[18] = system: CP252
Outline: as §1

[19] = system: CP256
Outline: as §1

[20] = system: CP260
Outline: as §1

O=C1CN=C(c2ccccc2)c2cc([N+](=O)[O-])ccc2N1
inactive: Potency [1] | Potency [2] | Potency [3] | Potency [4] | Potency [5] | Potency [6] | Potency [7] | Potency [8] | Potency [9] | Potency [10] | Potency [11] | Potency [12] | Potency [13] | Potency [14] | Potency [15] | Potency [16] | Potency [17] | Potency [18] | Potency [19] | Potency [20]

C[C@]12CCC(=O)C=C1CC[C@@H]1[C@@H]2CC[C@]2(C)C(=O)CC[C@@H]12
inactive: Potency [1] | Potency [2] | Potency [3] | Potency [4] | Potency [5] | Potency [6] | Potency [7] | Potency [8] | Potency [9] | Potency [10] | Potency [11] | Potency [12] | Potency [13] | Potency [14] | Potency [15] | Potency [16] | Potency [17] | Potency [18] | Potency [19] | Potency [20]

Nc1nc(N)nc(NC2CC2)n1
inactive: Potency [1] | Potency [2] | Potency [3] | Potency [4] | Potency [5] | Potency [6] | Potency [7] | Potency [8] | Potency [9] | Potency [10] | Potency [11] | Potency [12] | Potency [13] | Potency [14] | Potency [15] | Potency [16] | Potency [17] | Potency [18] | Potency [19] | Potency [20]

Nc1ccc([As](=O)(O)O)cc1
inactive: Potency [1] | Potency [2] | Potency [3] | Potency [4] | Potency [5] | Potency [6] | Potency [7] | Potency [8] | Potency [9] | Potency [10] | Potency [11] | Potency [12] | Potency [13] | Potency [14] | Potency [15] | Potency [16] | Potency [17] | Potency [18] | Potency [19] | Potency [20]

CN1C(=O)CC(=O)N(c2ccccc2)c2cc(Cl)ccc21
inactive: Potency [1] | Potency [2] | Potency [3] | Potency [4] | Potency [5] | Potency [6] | Potency [7] | Potency [8] | Potency [9] | Potency [10] | Potency [11] | Potency [12] | Potency [13] | Potency [14] | Potency [15] | Potency [16] | Potency [17] | Potency [18] | Potency [19] | Potency [20]

Clc1ccc2c(c1)C(c1ccccc1)=NCc1nncn1-2
inactive: Potency [1] | Potency [2] | Potency [3] | Potency [4] | Potency [5] | Potency [6] | Potency [7] | Potency [8] | Potency [9] | Potency [10] | Potency [11] | Potency [12] | Potency [13] | Potency [14] | Potency [15] | Potency [16] | Potency [17] | Potency [18] | Potency [19] | Potency [20]

COP(=S)(OC)Oc1ccc(S(=O)(=O)N(C)C)cc1
inactive: Potency [1] | Potency [2] | Potency [3] | Potency [4] | Potency [5] | Potency [6] | Potency [7] | Potency [8] | Potency [9] | Potency [10] | Potency [11] | Potency [12] | Potency [13] | Potency [14] | Potency [15] | Potency [16] | Potency [17] | Potency [18] | Potency [19] | Potency [20]

NCCc1ccc(O)cc1
inactive: Potency [1] | Potency [2] | Potency [3] | Potency [4] | Potency [5] | Potency [6] | Potency [7] | Potency [8] | Potency [9] | Potency [10] | Potency [11] | Potency [12] | Potency [13] | Potency [14] | Potency [15] | Potency [16] | Potency [17] | Potency [18] | Potency [19] | Potency [20]

CCC1(c2ccccc2)C(=O)N(COC)C(=O)N(COC)C1=O
inactive: Potency [1] | Potency [2] | Potency [3] | Potency [4] | Potency [5] | Potency [6] | Potency [7] | Potency [8] | Potency [9] | Potency [10] | Potency [11] | Potency [12] | Potency [13] | Potency [14] | Potency [15] | Potency [16] | Potency [17] | Potency [18] | Potency [19] | Potency [20]

CN1C(=O)NC(=O)C(C)(C2=CCCCC2)C1=O (centres undefined)
inactive: Potency [1] | Potency [2] | Potency [3] | Potency [4] | Potency [5] | Potency [6] | Potency [7] | Potency [8] | Potency [9] | Potency [10] | Potency [11] | Potency [12] | Potency [13] | Potency [14] | Potency [15] | Potency [16] | Potency [17] | Potency [18] | Potency [19] | Potency [20]

Oc1ccc(Cl)cc1
inactive: Potency [1] | Potency [2] | Potency [3] | Potency [4] | Potency [5] | Potency [6] | Potency [7] | Potency [8] | Potency [9] | Potency [10] | Potency [11] | Potency [12] | Potency [13] | Potency [14] | Potency [15] | Potency [16] | Potency [17] | Potency [18] | Potency [19] | Potency [20]

Nc1ccccc1C(=O)O
inactive: Potency [1] | Potency [2] | Potency [3] | Potency [4] | Potency [5] | Potency [6] | Potency [7] | Potency [8] | Potency [9] | Potency [10] | Potency [11] | Potency [12] | Potency [13] | Potency [14] | Potency [15] | Potency [16] | Potency [17] | Potency [18] | Potency [19] | Potency [20]

c1ccc2c(c1)sc1ccccc12
inactive: Potency [1] | Potency [2] | Potency [3] | Potency [4] | Potency [5] | Potency [6] | Potency [7] | Potency [8] | Potency [9] | Potency [10] | Potency [11] | Potency [12] | Potency [13] | Potency [14] | Potency [15] | Potency [16] | Potency [17] | Potency [18] | Potency [19] | Potency [20]

O=c1oc2ccccc2c(O)c1Cc1c(O)c2ccccc2oc1=O
inactive: Potency [1] | Potency [2] | Potency [3] | Potency [4] | Potency [5] | Potency [6] | Potency [7] | Potency [8] | Potency [9] | Potency [10] | Potency [11] | Potency [12] | Potency [13] | Potency [14] | Potency [15] | Potency [16] | Potency [17] | Potency [18] | Potency [19] | Potency [20]

COP(=S)(OC)Oc1ccc(SC)c(C)c1
inactive: Potency [1] | Potency [2] | Potency [3] | Potency [4] | Potency [5] | Potency [6] | Potency [7] | Potency [8] | Potency [9] | Potency [10] | Potency [11] | Potency [12] | Potency [13] | Potency [14] | Potency [15] | Potency [16] | Potency [17] | Potency [18] | Potency [19] | Potency [20]

CC(C)NC(C)C
inactive: Potency [1] | Potency [2] | Potency [3] | Potency [4] | Potency [5] | Potency [6] | Potency [7] | Potency [8] | Potency [9] | Potency [10] | Potency [11] | Potency [12] | Potency [13] | Potency [14] | Potency [15] | Potency [16] | Potency [17] | Potency [18] | Potency [19] | Potency [20]

O=C1OC(c2ccc(O)c(S(=O)(=O)O)c2)(c2ccc(O)c(S(=O)(=O)O)c2)c2c(Br)c(Br)c(Br)c(Br)c21
inactive: Potency [1] | Potency [2] | Potency [3] | Potency [4] | Potency [5] | Potency [6] | Potency [7] | Potency [8] | Potency [9] | Potency [10] | Potency [11] | Potency [12] | Potency [13] | Potency [14] | Potency [15] | Potency [16] | Potency [17] | Potency [18] | Potency [19] | Potency [20]

Clc1cccc(SC2CCNCC2)n1
inactive: Potency [1] | Potency [2] | Potency [3] | Potency [4] | Potency [5] | Potency [6] | Potency [7] | Potency [8] | Potency [9] | Potency [10] | Potency [11] | Potency [12] | Potency [13] | Potency [14] | Potency [15] | Potency [16] | Potency [17] | Potency [18] | Potency [19] | Potency [20]

Cc1ncsc1CCCl
inactive: Potency [1] | Potency [2] | Potency [3] | Potency [4] | Potency [5] | Potency [6] | Potency [7] | Potency [8] | Potency [9] | Potency [10] | Potency [11] | Potency [12] | Potency [13] | Potency [14] | Potency [15] | Potency [16] | Potency [17] | Potency [18] | Potency [19] | Potency [20]

NC(=O)CS(=O)C(c1ccccc1)c1ccccc1 (centres undefined)
inactive: Potency [1] | Potency [2] | Potency [3] | Potency [4] | Potency [5] | Potency [6] | Potency [7] | Potency [8] | Potency [9] | Potency [10] | Potency [11] | Potency [12] | Potency [13] | Potency [14] | Potency [15] | Potency [16] | Potency [17] | Potency [18] | Potency [19] | Potency [20]

CCOC(=O)CC(SP(=S)(OC)OC)C(=O)OCC (centres undefined)
inactive: Potency [1] | Potency [2] | Potency [3] | Potency [4] | Potency [5] | Potency [6] | Potency [7] | Potency [8] | Potency [9] | Potency [10] | Potency [11] | Potency [12] | Potency [13] | Potency [14] | Potency [15] | Potency [16] | Potency [17] | Potency [18] | Potency [19] | Potency [20]

CCCCC/C=C\C/C=C\C/C=C\C/C=C\CCCC(=O)NCC(=O)O
inactive: activity, negative = inhibition [1] -10.8% [at 2.67 µM] | activity, negative = inhibition [2] -4.38% [at 2.67 µM] | activity, negative = inhibition [3] -8.06% [at 2.67 µM] | activity, negative = inhibition [4] -0.778% [at 2.67 µM] | activity, negative = inhibition [5] 13.1% [at 2.67 µM] | activity, negative = inhibition [6] 8.29% [at 2.67 µM] | activity, negative = inhibition [7] -0.958% [at 2.67 µM] | activity, negative = inhibition [8] 0.793% [at 2.67 µM] | activity, negative = inhibition [9] 1.43% [at 2.67 µM] | activity, negative = inhibition [10] 6.81% [at 2.67 µM] | activity, negative = inhibition [11] 8.66% [at 2.67 µM] | activity, negative = inhibition [12] 4.08% [at 2.67 µM] | activity, negative = inhibition [13] -11% [at 2.67 µM] | activity, negative = inhibition [14] 0.3% [at 2.67 µM] | activity, negative = inhibition [15] -1.95% [at 2.67 µM] | activity, negative = inhibition [16] 9.07% [at 2.67 µM] | activity, negative = inhibition [17] 11.6% [at 2.67 µM] | activity, negative = inhibition [18] -0.781% [at 2.67 µM] | activity, negative = inhibition [19] 0.973% [at 2.67 µM] | activity, negative = inhibition [20] 4.28% [at 2.67 µM]

CN1CCC(O)(c2ccc(F)cc2)C(C(=O)c2ccc(F)cc2)C1 (centres undefined)
inactive: Potency [1] | Potency [2] | Potency [3] | Potency [4] | Potency [5] | Potency [6] | Potency [7] | Potency [8] | Potency [9] | Potency [10] | Potency [11] | Potency [12] | Potency [13] | Potency [14] | Potency [15] | Potency [16] | Potency [17] | Potency [18] | Potency [19]

CN1C(=O)COc2c(C(=O)NC3CN4CCC3CC4)cc(Cl)cc21 (centres undefined)
inactive: Potency [1] | Potency [2] | Potency [3] | Potency [4] | Potency [5] | Potency [6] | Potency [7] | Potency [8] | Potency [9] | Potency [10] | Potency [11] | Potency [12] | Potency [13] | Potency [14] | Potency [15] | Potency [16] | Potency [17] | Potency [18] | Potency [19] | Potency [20]
